Screening results (PubChem BioAssay)
This is one part of a sample in which hits are shown more often than they occur.
Dicer processing: blocks human Dicer maturation of pre-miR-21; Q9UPY3; cat-ELCCA pre-miR-21 Dicer processing, chemiluminescence; active compounds read high; z-score at 25 µM; hit rate 6% among 47,000; AID 1347074; in the data active = z-score above about 3, passing the limit was not always enough;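 note: plate controls were vehicle for no effect and no enzyme for full effect; higher signal means more uncleaved substrate so more Dicer inhibition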
Target sequence (Q9UPY3 whole entry, looked up): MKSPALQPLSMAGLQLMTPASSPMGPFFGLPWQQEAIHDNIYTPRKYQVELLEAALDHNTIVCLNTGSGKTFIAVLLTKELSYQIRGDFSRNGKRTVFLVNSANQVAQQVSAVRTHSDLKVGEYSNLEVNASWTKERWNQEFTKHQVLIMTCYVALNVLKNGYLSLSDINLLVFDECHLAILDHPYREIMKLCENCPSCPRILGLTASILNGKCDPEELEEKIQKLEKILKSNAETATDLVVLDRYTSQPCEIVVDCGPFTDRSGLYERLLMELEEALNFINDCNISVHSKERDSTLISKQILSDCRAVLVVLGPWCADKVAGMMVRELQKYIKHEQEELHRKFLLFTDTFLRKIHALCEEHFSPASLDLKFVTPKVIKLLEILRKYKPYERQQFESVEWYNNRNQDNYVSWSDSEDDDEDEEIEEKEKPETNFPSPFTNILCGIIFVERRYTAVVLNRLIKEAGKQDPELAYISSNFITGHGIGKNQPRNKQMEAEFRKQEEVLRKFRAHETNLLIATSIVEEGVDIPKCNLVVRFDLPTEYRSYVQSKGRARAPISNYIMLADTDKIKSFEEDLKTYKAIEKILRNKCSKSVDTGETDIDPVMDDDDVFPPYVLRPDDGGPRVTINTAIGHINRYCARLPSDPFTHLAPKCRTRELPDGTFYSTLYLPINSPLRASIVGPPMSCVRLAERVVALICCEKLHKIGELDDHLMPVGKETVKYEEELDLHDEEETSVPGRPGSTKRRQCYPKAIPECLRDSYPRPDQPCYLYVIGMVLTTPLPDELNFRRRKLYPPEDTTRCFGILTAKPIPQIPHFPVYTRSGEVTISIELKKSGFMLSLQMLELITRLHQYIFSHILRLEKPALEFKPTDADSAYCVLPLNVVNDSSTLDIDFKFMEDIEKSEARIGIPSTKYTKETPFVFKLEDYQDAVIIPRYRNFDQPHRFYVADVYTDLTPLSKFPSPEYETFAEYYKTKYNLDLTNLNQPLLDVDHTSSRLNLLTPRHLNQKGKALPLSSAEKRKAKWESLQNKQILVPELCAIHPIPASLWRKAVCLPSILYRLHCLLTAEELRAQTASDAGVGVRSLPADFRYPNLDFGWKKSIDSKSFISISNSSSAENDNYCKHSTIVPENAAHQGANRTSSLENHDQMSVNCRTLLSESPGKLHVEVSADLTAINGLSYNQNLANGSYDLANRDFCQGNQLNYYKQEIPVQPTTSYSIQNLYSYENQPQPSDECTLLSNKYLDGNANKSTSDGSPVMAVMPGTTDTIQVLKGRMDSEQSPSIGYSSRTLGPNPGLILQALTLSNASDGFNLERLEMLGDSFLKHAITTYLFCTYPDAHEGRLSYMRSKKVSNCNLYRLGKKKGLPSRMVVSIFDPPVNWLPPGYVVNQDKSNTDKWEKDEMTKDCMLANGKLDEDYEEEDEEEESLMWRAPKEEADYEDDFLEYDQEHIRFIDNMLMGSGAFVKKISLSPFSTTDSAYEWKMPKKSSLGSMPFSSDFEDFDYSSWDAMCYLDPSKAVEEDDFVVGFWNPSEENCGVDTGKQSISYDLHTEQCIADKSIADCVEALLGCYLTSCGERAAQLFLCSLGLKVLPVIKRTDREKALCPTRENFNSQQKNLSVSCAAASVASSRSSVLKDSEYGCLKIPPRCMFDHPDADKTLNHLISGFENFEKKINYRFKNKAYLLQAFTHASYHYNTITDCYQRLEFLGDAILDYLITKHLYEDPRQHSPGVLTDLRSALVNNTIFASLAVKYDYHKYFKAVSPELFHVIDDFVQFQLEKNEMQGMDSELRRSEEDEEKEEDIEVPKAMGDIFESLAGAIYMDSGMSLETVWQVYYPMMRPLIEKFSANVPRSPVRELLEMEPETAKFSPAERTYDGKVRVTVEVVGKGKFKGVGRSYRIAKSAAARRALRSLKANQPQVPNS
Active calls of the source: *.

`O=c1c(-c2ccccc2)coc2c(CN3CCCCC3)c(O)ccc12` gave Dicer processing 0.61.
`S=C(N/N=C/C=C/c1ccccc1)NC1CC2CC1C1C=CCC21` (stereo not drawn) gave Dicer processing 0.15.
For O=C(Nc1ccc(Cl)cc1)c1nn2c(c1Cl)NC(c1ccco1)CC2C(F)(F)F (stereo not drawn) the results were Dicer processing 3.78*.
CCOC(=O)C1=C(C)NC2=C(C(=O)CC(c3ccccc3)C2)C1c1cc(C)sc1SC (stereo not drawn) was read as Dicer processing 0.21.
Cc1ccc2c(N3CC4CCC(CC4)C3)cc(C(F)(F)F)nc2c1 was read as Dicer processing -0.37.
`O=C(Nc1ccccc1)c1nc(-c2ccccc2)n(-c2ccccc2)n1` gave Dicer processing 0.27.
For COc1ccc(Cc2nnc3sc(/C=C/c4cccc(C)c4)nn23)cc1 the results were Dicer processing 2.24.
Screening Clc1cc(Cl)c2[nH]c3c(c2c1)CCCC3 returned Dicer processing 2.74.
CCn1c(C)[n+](CC(O)COc2ccc(F)cc2)c2ccccc21 (stereo not drawn) was read as Dicer processing 0.85.
Screening O=C(NCc1ccccn1)C1c2ccccc2Oc2ccccc21 returned Dicer processing 3.09*.
For CCOC(=O)c1cnc(=S)[nH]c1C(F)(F)F the results were Dicer processing -0.21.
For O=C1CC(c2cccs2)c2c(n[nH]c2-c2ccc(Cl)cc2)N1 (stereo not drawn) the results were Dicer processing 0.61.
Screening COc1ccc(C2/C(=C(\O)c3ccc(Cl)cc3)C(=O)C(=O)N2c2nnc(C)s2)cc1OC (stereo not drawn) returned Dicer processing 4.08*.
`Cc1nc(N2CCN(CCO)CC2)nc2c1C(=O)CC(c1cccs1)C2` (stereo not drawn) gave Dicer processing -0.9.
Screening CCOC(=O)c1ccc2nc3c(nc2c1)C(O)=C3O returned Dicer processing 8.52.
Screening CCCCN1C(=O)N(c2nnc(C(C)(C)C)s2)C(=O)C1c1ccc(Cl)c(Cl)c1 (stereo not drawn) returned Dicer processing 0.21.
For COc1cc(Br)cc2cc(C(=O)O)c(=O)oc12 the results were Dicer processing -0.41.
`NC(=O)C1=CN(C(=O)Nc2ccccc2)CCC1C(F)(F)F` (stereo not drawn) gave Dicer processing -0.77.
Screening CC(C)(C)c1ccc(C(=O)Nc2cnc3sc4cc(Cl)ccc4n3c2=O)cc1 returned Dicer processing 0.38.
For COc1ccc(C2CC(C(F)(F)F)n3nc(C(N)=O)cc3N2)cc1OC (stereo not drawn) the results were Dicer processing -0.89.
For O=C1C2C3CCCC3=C3CCCC3C2C(=O)N1c1ccccc1F (stereo not drawn) the results were Dicer processing 3.54.
For Cc1cccn2c(=O)c(NC(=O)c3ccc(Cl)cc3)cnc12 the results were Dicer processing 0.05.
Screening Cc1cc(S(=O)(=O)Nc2cccnc2)c(C)cc1Cl returned Dicer processing -0.28.
`CC(C)(C)NC(=O)c1nn2c(c1Br)NC(c1ccccc1)CC2C(F)(F)F` (stereo not drawn) gave Dicer processing -0.07.
Cc1ccc(C(Nc2ccccn2)c2ccc3ccc(C)nc3c2O)cc1 (stereo not drawn) was read as Dicer processing -0.45.
CCc1cncnc1N1CCN(Cc2nc3ccc(C(F)(F)F)cc3[nH]2)CC1 was read as Dicer processing 0.41.
CCOCCOC(=O)C1=C(C)NC2=C(C(=O)CC(C)(C)C2)C1c1cccc(Br)c1 (stereo not drawn) was read as Dicer processing -0.4.
`CC(=O)c1ccccc1C(=O)c1ccc(C(F)(F)F)cc1` gave Dicer processing -0.35.
`CC(C)S(=O)(=O)c1csc(NC(=O)Nc2ccc(Cl)cc2)c1` gave Dicer processing 19.4.
Screening N#Cc1c(-c2ccc(Cl)cc2)nc(Nc2ccc(Cl)cc2)[nH]c1=O returned Dicer processing 1.05.
For CC(=O)NC12CC3CC(C1)CC(NC(C)=O)(C3)C2 the results were Dicer processing -0.09.
For Oc1ccccc1N=Nc1c(O)ccc2ccccc12 the results were Dicer processing 10.2.
COc1ccc(Nc2n[nH]c3c2CCc2ccccc2-3)cc1 was read as Dicer processing 2.32.
For Fc1ccc(OCc2nnc3n2N=C(c2ccc(Cl)cc2)CS3)cc1 the results were Dicer processing -0.61.
COc1ccc(-c2coc3cc4oc(=O)c5cc(OC)ccc5c4cc23)cc1 was read as Dicer processing 3.79*.
COc1ccc(S(=O)(=O)N2CCSC2c2cc(OC)ccc2OC)cc1 (stereo not drawn) was read as Dicer processing 3.71*.
`COc1ccc(-n2cnc3ccccc3c2=O)cc1` gave Dicer processing 0.4.
`CCCN1CN=C(Nc2nc(C)c3cc(CC)ccc3n2)NC1` gave Dicer processing -0.57.
For CCc1cc(-c2[nH]ncc2-c2ccc(OC)cc2)c(O)cc1O the results were Dicer processing 0.83.
O=C(CSc1nc2ccccc2s1)Nc1ncc2c(n1)CC(c1ccco1)CC2=O (stereo not drawn) was read as Dicer processing 1.25.
Screening O=C(CSc1nnc(-c2ccco2)o1)c1ccc(Br)cc1 returned Dicer processing -2.33.
`COc1ccc(-c2nn3c(Cc4ccccc4)nnc3s2)cc1` gave Dicer processing -0.45.
`CCSc1nnc2c(n1)OC(c1ccc(O)c(O)c1)Nc1ccccc1-2` (stereo not drawn) gave Dicer processing 2.31.
For CN(C)S(=O)(=O)n1nc(/C=C/c2ccccc2Cl)nc1-c1ccccc1O the results were Dicer processing 8.11*.
`CS(=O)(=O)NCCc1ccc(S(N)(=O)=O)cc1` gave Dicer processing 6.86*.
For Cc1cccc(Nc2n[nH]c(=S)s2)c1 the results were Dicer processing 1.18.
For COc1cc(/C=N/Nc2nc3c(c(=O)n(Cc4ccccc4)c(=O)n3C)n2C)ccc1O the results were Dicer processing -0.04.
For Cc1c(-c2ccccc2)oc2ccccc2c1=O the results were Dicer processing -0.55.
For CC(=O)Oc1ccc2c(=O)c(-c3ccc(F)cc3)c(C(F)(F)F)oc2c1C the results were Dicer processing 0.87.
For O=C1Nc2ccc(S(=O)(=O)NCCO)c3cccc1c23 the results were Dicer processing 0.31.
Screening Cc1cc(C)c2nc(Nc3nc(O)cc(=O)[nH]3)nc(C)c2c1 returned Dicer processing 5.25*.
`O=C(c1sc2ccccc2c1Cl)N(c1cccc(Cl)c1)c1nc2ccccc2s1` gave Dicer processing 1.75.
Screening COc1ccc(O)c(C2=NN3C(C2)c2ccccc2OC3c2ccc(OC)c(OC)c2)c1 (stereo not drawn) returned Dicer processing 5.95*.
N#C/C(=C\c1ccc(Cl)cc1)S(=O)(=O)Cc1ccco1 was read as Dicer processing -0.03.
COC(=O)Cn1cc(C(=O)C2CCCCC2)c2ccccc21 was read as Dicer processing -0.91.
For CCCc1nnc(NC(CC)OC(=O)c2cc(C)nc3ccccc23)s1 (stereo not drawn) the results were Dicer processing 3.07*.
